The supplement of paper PMC9262897, “Low-cost anti-mycobacterial drug discovery using engineered E. coli” (Nature Communications, 2022)
Structures can show the parent of a compound that is named as a salt. ± gives the standard deviation of the averaged measurements.

How the values were obtained:
Test in all cases: growth (OD600 after 10 h); higher = more growth (less inhibition)
[1] = test system: E. coli TESEC Alr+ wild-type control; settings: compound 0.1 mM; raw OD600 reference: median of DMSO wells 0.241, cell-free background 0.041
Method: (§1)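 TESEC Mtb Alr E. coli, or the Alr+ wild-type control, in 384-well plates with Prestwick library compounds at 0.1 mM and 1% DMSO, across arabinose induction levels of 1E3 to 1E7 nM. Growth is read as OD600 after 10 h at 37 °C in triplicate biological replicates.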

E. coli TESEC Mtb Alr [2] = settings: compound 0.1 mM
Method: as §1

E. coli TESEC Mtb Asd = settings: compound 0.1 mM
Method: (§2)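 TESEC E. coli strains in which the native enzyme is deleted and replaced by arabinose-inducible Mtb Asd, DapB, CysH or TrpD, each grown in its selective medium. Strains were screened against the Prestwick library at 0.1 mM and 1% DMSO in 384-well format at low and high arabinose induction. Growth is read as OD600 after 10 h in triplicate.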

E. coli TESEC Mtb DapB = settings: compound 0.1 mM
Method: as §2

[3] = test system: E. coli TESEC Alr+ wild-type control; settings: compound 0.1 mM; raw OD600 reference: median of DMSO wells 0.49, cell-free background 0.052
Method: (§3)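 TESEC Mtb Alr E. coli (ΔaraC ΔtolC ΔentC Δalr ΔdadX, arabinose-inducible Mtb Alr) or the Alr+ wild-type control strain, grown in defined M9-fructose medium without D-alanine in 96-well plates with Prestwick library compounds at 0.1 mM and 1% DMSO. Low Alr induction is 0.1 µM arabinose and high induction is 10 mM arabinose.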

E. coli TESEC Mtb Alr [4] = settings: compound 0.1 mM; remark: listed apart in the source
Method: as §3

[5] = arabinose 1000 nM, raw OD600 reference: median of DMSO wells 0.294, cell-free background 0.041
[6] = arabinose 10000 nM, raw OD600 reference: median of DMSO wells 0.264, cell-free background 0.041
[7] = arabinose 100000 nM, raw OD600 reference: median of DMSO wells 0.201, cell-free background 0.041
[8] = arabinose 1000000 nM, raw OD600 reference: median of DMSO wells 0.193, cell-free background 0.041
[9] = arabinose 10000000 nM, raw OD600 reference: median of DMSO wells 0.146, cell-free background 0.041
[10] = arabinose induction (level): High, raw OD600 reference: median of DMSO wells 0.331, cell-free background 0.041
[11] = arabinose induction (level): Low, raw OD600 reference: median of DMSO wells 0.417, cell-free background 0.041
[12] = arabinose induction (level): High, raw OD600 reference: median of DMSO wells […], cell-free background 0.041
[13] = arabinose induction (level): Low, raw OD600 reference: median of DMSO wells 0.227, cell-free background 0.041
[14] = arabinose 100 nM, raw OD600 reference: median of DMSO wells 0.413, cell-free background 0.052
[15] = arabinose 10000000 nM, raw OD600 reference: median of DMSO wells […], cell-free background 0.052

Compound	growth [1]	growth (E. coli TESEC Mtb Alr [2]; [5])	growth (E. coli TESEC Mtb Alr [2]; [6])	growth (E. coli TESEC Mtb Alr [2]; [7])	growth (E. coli TESEC Mtb Alr [2]; [8])	growth (E. coli TESEC Mtb Alr [2]; [9])	growth (E. coli TESEC Mtb Asd; [10])	growth (E. coli TESEC Mtb Asd; [11])	growth (E. coli TESEC Mtb DapB; [12])	growth (E. coli TESEC Mtb DapB; [13])	growth [3]	growth (E. coli TESEC Mtb Alr [4]; [14])	growth (E. coli TESEC Mtb Alr [4]; [15])
Cn1c(=O)c2c(ncn2C)n(C)c1=O [Caffeine]	0.233 ± 0.0046	0.28 ± 0.0091	0.277 ± 0.0046	0.2 ± 0.016	0.215 ± 0.0057	0.14 ± 0.0044	0.304 ± 0.065	0.352 ± 0.11	0.192 ± 0.01	0.228 ± 0.044	0.617 ± 0.065	0.412 ± 0.0085	0.369 ± 0.006
Nc1ccccc1S(N)(=O)=O [2-Aminobenzenesulfonamide]	0.239 ± 0.0094	0.296 ± 0.019	0.255 ± 0.0044	0.198 ± 0.0049	0.187 ± 0.0032	0.137 ± 0.004	0.399 ± 0.029	0.49 ± 0.028	0.2 ± 0.019	0.202 ± 0.019	0.566 ± 0.029	0.416 ± 0.013	0.343 ± 0.0096
C#C[C@]1(O)CC[C@H]2[C@@H]3CCC4=CC(=O)CC[C@@H]4[C@H]3CC[C@@]21CC [Norgestrel-(-)-D]	0.225 ± 0.017	0.271 ± 0.0042	0.2581 ± 0.0012	0.193 ± 0.014	0.179 ± 0.0092	0.145 ± 0.007	0.374 ± 0.051	0.429 ± 0.018	0.191 ± 0.0085	0.234 ± 0.04	0.517 ± 0.04	0.413 ± 0.018	0.331 ± 0.039
CC(=O)OCC(CCn1cnc2cnc(N)nc21)COC(C)=O [Famciclovir]	0.23 ± 0.005	0.288 ± 0.0069	0.269 ± 0.0058	0.184 ± 0.031	0.21 ± 0.021	0.14 ± 0.0045	0.284 ± 0.048	0.386 ± 0.039	0.179 ± 0.0051	0.199 ± 0.031	0.56 ± 0.17	0.4163 ± 0.0038	0.346 ± 0.0062
CC(Cc1cccc(C(F)(F)F)c1)NCCOC(=O)c1ccccc1 (stereo not given) [Benfluorex]	0.174 ± 0.0053	0.15 ± 0.094	0.163 ± 0.0039	0.209 ± 0.0022	0.0479 ± 0.0001	0.0634 ± 0.0014	0.163 ± 0.014	0.153 ± 0.0072	0.149 ± 0.0064	0.1621 ± 0.00032	0.405 ± 0.013	0.411 ± 0.01	0.0607 ± 0.0052
CS(=O)(=O)c1ccc([C@@H](O)[C@@H](CF)NC(=O)C(Cl)Cl)cc1 [Florfenicol]	0.0412 ± 0.0009	0.0406 ± 0.00059	0.0395 ± 0.0002	0.04123 ± 0.0004	0.03917 ± 0.00012	0.0409 ± 0.00017	0.054 ± 0.0047	0.0538 ± 0.0014	0.0485 ± 0.0014	0.0488 ± 0.001	0.05113 ± 0.00023	0.05607 ± 0.00047	0.0524 ± 0.0018
CCOC(=O)C1=C(C)NC(C)=C(C(=O)OC)C1c1cccc([N+](=O)[O-])c1 (stereo not given) [Nitrendipine]	0.173 ± 0.013	0.224 ± 0.01	0.0536 ± 0.0045	0.165 ± 0.0036	0.0556 ± 0.00083	0.15 ± 0.0073	0.246 ± 0.036	0.4531 ± 0.0035	0.217 ± 0.016	0.215 ± 0.0092	0.557 ± 0.015	0.412 ± 0.017	0.221 ± 0.13
Cc1nc(=O)c2cc(CN(C)c3ccc(C(=O)N[C@@H](CCC(=O)O)C(=O)O)s3)ccc2[nH]1 [Raltitrexed]	0.229 ± 0.012	0.259 ± 0.0086	0.358 ± 0.013	0.171 ± 0.02	0.173 ± 0.0097	0.162 ± 0.0053	0.269 ± 0.05	0.4225 ± 0.0017	0.188 ± 0.015	0.198 ± 0.029	0.606 ± 0.055	0.409 ± 0.016	0.322 ± 0.011
Nc1ccc(S(=O)(=O)Nc2ccnn2-c2ccccc2)cc1 [Sulfaphenazole]	0.231 ± 0.0032	0.236 ± 0.0082	0.1522 ± 0.0011	0.197 ± 0.031	0.0993 ± 0.0064	0.149 ± 0.0051	0.335 ± 0.033	0.354 ± 0.0096	0.163 ± 0.016	0.174 ± 0.03	0.484 ± 0.04	0.429 ± 0.0073	0.233 ± 0.15
O=C(CCCN1CC=C(n2c(=O)[nH]c3ccccc32)CC1)c1ccc(F)cc1 [Droperidol]	0.178 ± 0.0085	0.241 ± 0.005	0.225 ± 0.0067	0.175 ± 0.014	0.105 ± 0.0018	0.152 ± 0.0037	0.205 ± 0.056	0.359 ± 0.058	0.184 ± 0.015	0.206 ± 0.029	0.404 ± 0.025	0.409 ± 0.0085	0.276 ± 0.0059
O=C1NCC2(CCN(CCc3ccccc3)CC2)O1 [Fenspiride hydrochloride]	0.248 ± 0.0052	0.288 ± 0.013	0.27 ± 0.0043	0.199 ± 0.0053	0.185 ± 0.0044	0.148 ± 0.0017	0.366 ± 0.098	0.45 ± 0.025	0.199 ± 0.011	0.253 ± 0.048	0.487 ± 0.054	0.415 ± 0.0097	0.336 ± 0.0092
CC[C@H](C)C(=O)O[C@H]1C[C@@H](C)C=C2C=C[C@H](C)[C@H](CC[C@@H]3C[C@@H](O)CC(=O)O3)[C@H]21 [Lovastatin]	0.256 ± 0.0052	0.307 ± 0.01	0.0518 ± 0.002	0.21 ± 0.017	0.0567 ± 0.013	0.139 ± 0.0042	0.276 ± 0.026	0.35 ± 0.065	0.163 ± 0.018	0.192 ± 0.023	0.473 ± 0.043	0.43 ± 0.018	0.148 ± 0.042
CC(C(=O)O)c1ccc(N2Cc3ccccc3C2=O)cc1 (stereo not given) [Indoprofen]	0.219 ± 0.011	0.264 ± 0.018	0.249 ± 0.0066	0.178 ± 0.0022	0.189 ± 0.0034	0.128 ± 0.0066	0.345 ± 0.075	0.353 ± 0.053	0.206 ± 0.016	0.186 ± 0.0097	0.486 ± 0.053	0.424 ± 0.013	0.361 ± 0.007
CN1CCCC(CC2c3ccccc3Sc3ccccc32)C1 (stereo not given) [Metixene hydrochloride]	0.0422 ± 0.00059	0.0424 ± 0.0015	0.0424 ± 0.00036	0.04217 ± 0.00038	0.04163 ± 0.00021	0.044 ± 0.0005	0.0629 ± 0.015	0.053 ± 0.0011	0.135 ± 0.07	0.0594 ± 0.0035	0.0609 ± 0.015	0.401 ± 0.0069	0.055 ± 0.0024
O=C(N/N=C/c1ccc([N+](=O)[O-])o1)c1ccc(O)cc1 [Nifuroxazide]	0.148 ± 0.0071	0.217 ± 0.018	0.0914 ± 0.0034	0.164 ± 0.022	0.0664 ± 0.0028	0.133 ± 0.0085	0.053 ± 0.00057	0.0519 ± 0.0049	0.0553 ± 0.0015	0.0557 ± 0.0021	0.0581 ± 0.0039	0.0646 ± 0.0031	0.0578 ± 0.0014
